The values below come from PubChem BioAssay.

For orientation: viability means a read-out of living cells in per cent, often relative to untreated cells. As usually defined, the inhibition is the drop in the measured response relative to a control, in per cent.

Values joined by “and” are separate entries in the source; they are usually repeats but may differ in a detail not shown here. Equal values may be shown once. Active and inactive are the calls of the source. Unless noted, no stated cut-off is given here; in the data, active means parasite load remaining mostly below about 12% (no sharp cut-off); inactive means mostly above about 10%.

The nature of test [1]: liver-stage malaria parasite growth inhibition, primary screen, cell-based, HepG2, luciferase luminescence, HepG2 viability (AID 624349).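 Further: 100% = mean of DMSO negative control wells on the same plate.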 The following applies: P. berghei liver stage in HepG2, luciferase luminescence, concentration not given here; parasite load remaining: stronger effect = lower value; viability: measured here: HepG2 viability without parasites.
In test [2] the test system is Hepatitis C virus NS3 helicase. Briefly: HCV NS3 helicase inhibitors, primary screen, biochemical, fluorescence polarization, LOPAC1280 library (AID 687035; in the data active means inhibition above about 37%). Particulars: Purified HCV NS3 helicase, Cy5-dT15 ssDNA binding fluorescence polarization; stronger effect = higher value; concentration not given here. On the technique in general: In fluorescence polarisation assays a small probe gives low polarisation when free and higher when bound to something large.

Test [3] in a line: Cy5 fluorescence quenching or enhancement artefacts, artefact control for HCV NS3 helicase inhibitor project, biochemical, LOPAC1280 (AID 687037; call rule not given here). Particulars: Cy5-DNA-NS3h complex fluorescence interference counterscreen. On the technique in general: The purpose of a counterscreen is to sort out artefacts and off-target activity.
The nature of test [4]: stimulators of nuclear beta-catenin in C2C12, primary screen, imaging, WNT3A-conditioned medium, mouse C2C12, NPC library (AID 1117326; in the data active means nuclear beta-catenin stimulation mostly above about 4.2%, no sharp cut-off; inactive means mostly below about 10%). Particulars: stronger effect = higher value.
Test [5] can be described thus: stimulators of insulin release from INS-1E, primary screen, cell-based, 5 mM glucose, NPC library (AID 1117329;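 active means compound raises insulin release from rat beta cells at 5 mM glucose, no numeric limit stated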). Particulars: rat INS-1E insulin secretion, at 10 µM, stronger effect = higher value.
Test [6] can be described thus: growth inhibition of GSK3B-pretreated HCT116 cells – cell-based, CellTiter-Glo, 0.2 to 20 µM (AID 1117336;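 active means compounds lowering colon cancer cell viability after pretreatment blocking the GSK3B kinase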). Particulars: HCT116 viability after GSK3B inhibitor, at 20 µM, stronger effect = higher value. Background: Cellular ATP, detected with luciferase, serves as a proxy for viable cell number.
The nature of test [7]: inhibition of endothelial tube formation, primary screen, imaging, VEGF stimulated, CD31 staining, tube area, NPC library (AID 1117340;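 active means compound that reduces growth-factor-driven endothelial tube area in a mixed cell culture, no cutoff stated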). Particulars: VEGF-stimulated ADSC/ECFC co-culture, at 10 µM, stronger effect = higher value.
Test [8] can be described thus: glucagon-like peptide 1 release enhancers, primary assay, NCI-H716 cell line, NPC library (AID 1117341;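 active means compound raises GLP1 secretion from the human gut endocrine cells, with no numeric limit stated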). Particulars: NCI-H716 cells, at 10 µM, stronger effect = higher value.
Test [9] is described as follows: HCT116 colon cancer cell growth inhibition, primary screen, CellTiter-Glo luminescence, NPC library (AID 1117342;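 active means compounds that lower survival of HCT116 colon cancer cells in the luminescence readout, no numeric limit stated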). The following applies: at 20 µM (top of the series).
Test [10] can be described thus: CellTiter-Glo luminescent readout of SW480 viability loss, NPC library primary (AID 1117343;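 active means compounds that lower viability of the colon cancer cells in the luminescence readout, with no numeric limit stated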). Particulars: CellTiter-Glo luminescence; at 20 µM (top of the series).
The nature of test [11]: decreased DLD-1 cellular survival, CellTiter-Glo luminescent readout, NPC compound collection, primary HTS (AID 1117346;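 active means compounds that lower survival of DLD-1 colon cancer cells in the luminescence readout, no cutoff given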). Particulars: DLD-1 viability, CellTiter-Glo luminescence; at 20 µM (top of the series).
A short description of test [12]: Cy5 fluorescence interference with SSB-bound oligo, artefact control for HCV NS3 helicase inhibitor project, biochemical, NIH Clinical Collection, E. coli SSB (AID 743268; call rule not given here).
For test [13], the system named is Hepatitis C virus NS3 helicase. Briefly: HCV NS3 helicase inhibitors, primary screen, biochemical, fluorescence polarization, NIH Clinical Collection (AID 743270; call rule not given here). Particulars: NS3 helicase binding to Cy5-dT15 DNA, stronger effect = higher value, concentration not given here.
The target in test [14] is Single-stranded DNA-binding protein (Escherichia coli (strain K12)) (UniProt P0AGE0). Briefly: E. coli SSB displacement from DNA, counter-screen for HCV NS3 helicase inhibitor project, biochemical, fluorescence polarization, NIH Clinical Collection (AID 743271; in the data active means inhibition above about 28%). Particulars: stronger effect = higher value, concentration not given here.
Test [15] in a line: fluorescence interference in NS3h assay format, artefact control for HCV NS3 helicase inhibitor project, biochemical, NIH Clinical Collection (AID 743272; call rule not given here;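 further: HCV NS3 helicase with a Cy5 labelled single stranded DNA probe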). The following applies: fluorescence interference counterscreen, stronger effect = lower value.

In the case of `CCCCNc1c(C(=O)OCC)c(C)nc2c1cnn2CC`, the parasite load remaining in [1] is 80.1% (inactive). Also, the viability in test [1] stood at 77.6%. Also, the inhibition in test [2] was -5% (inactive). Besides, the fluorescence ratio (interference) in test [3] was 1 (inactive). Moreover, the nuclear beta-catenin stimulation is -0.5% (inactive) in test [4] (at 10 µM) and 1.7% in test [4] (stimulation, at 2 µM). Moreover, the insulin secretion stimulation in [5] was 6.8% (inactive). In addition, in [6], the viability decrease was 93.3% (active). The tube area decrease in test [7] is 10.7% (inactive). Further, the GLP1 secretion stimulation in test [8] is 3.7% (inactive). Further, the inhibition of viability in test [9] is 94.4% (active). Moreover, the values for the viability decrease (inhibition) in test [10] and in [11] were 124% (active) and 78.4% (active), respectively.

On to `COc1cc(C(=O)OCCCN2CCCN(CCCOC(=O)c3cc(OC)c(OC)c(OC)c3)CC2)cc(OC)c1OC`, for which the parasite load remaining in test [1] is 44% (inactive) and 120% (inactive) and 14% (inactive). In test [1], the viability is 47.9% and 91.2% and 76.5%. Besides, in [2], the inhibition is -3% (inactive). Further, the fluorescence ratio (interference) in test [3] was 1 (inactive). Besides, the nuclear beta-catenin stimulation in [4] (at 10 µM) is 1.3% (inactive); in test [4] (stimulation, at 2 µM), 1.7%. In addition, the insulin secretion stimulation in test [5] was 79.2% (active). Further, the viability decrease in test [6] was 38.2% (inactive). In addition, the tube area decrease in test [7] was 4.6% (inactive). Besides, the GLP1 secretion stimulation in test [8] is 7.5% (inactive). Moreover, the inhibition of viability in test [9] is 77.6% (active). Further, the viability decrease (inhibition) is 92.3% (active) in test [10] and 24% (inactive) in test [11].

Take `NS(=O)(=O)c1cc2c(cc1Cl)NC(C1CC3C=CC1C3)NS2(=O)=O` (stereo not given): the parasite load remaining in [1] is 56.1% (inactive). Moreover, the viability in test [1] came out at 133%. Further, the inhibition in test [2] is -1% (inactive). Moreover, the fluorescence ratio (interference) in [3] is 1 (inactive). Also, the nuclear beta-catenin stimulation in test [4] (at 10 µM) was 0.8% (inactive); in [4] (stimulation, at 2 µM), 0%. In addition, the insulin secretion stimulation in test [5] is -1% (inactive). In [6], the viability decrease is -17% (inactive). Besides, the tube area decrease in [7] was 2.9% (inactive). The GLP1 secretion stimulation in test [8] is -2.5% (inactive). Besides, in test [9], the inhibition of viability is -8.27% (inactive). Besides, the viability decrease (inhibition) was 8.9% (inactive) in test [10] and -15.4% (inactive) in [11].

With `CO[C@@H]1[C@@H](OC(N)=O)[C@@H](O)[C@H](Oc2ccc3c(O)c(NC(=O)c4ccc(O)c(CC=C(C)C)c4)c(=O)oc3c2C)OC1(C)C`, the parasite load remaining in test [1] was 96.3% (inactive) and 84% (inactive). Further, the viability in test [1] is 73.9% and 88.8%. The nuclear beta-catenin stimulation is -0.7% (inactive) in [4] (at 10 µM) and 1.5% in test [4] (stimulation, at 2 µM). Moreover, in test [5], the insulin secretion stimulation is -0.3% (inactive). Moreover, the viability decrease in test [6] is -78.9% (inactive). In addition, the tube area decrease in [7] is -1.9% (inactive). The GLP1 secretion stimulation in test [8] was 0.7% (inactive). Moreover, the inhibition of viability in test [9] was -1.6% (inactive). In addition, the results for the viability decrease (inhibition) in [10] and in test [11] were -22.2% (inactive) and -21.8% (inactive), respectively.

On to `Cc1cc2c(C(C)C)c(O)c(O)c(C=O)c2c(O)c1-c1c(C)cc2c(C(C)C)c(O)c(O)c(C=O)c2c1O`, for which, in test [1], the parasite load remaining was 56.7% (inactive). In [1], the viability came to 83.7%. Moreover, the inhibition in test [2] was -1% (inactive). For the same compound, in test [3], the fluorescence ratio (interference) is 0.9 (inactive). The nuclear beta-catenin stimulation in [4] (at 10 µM) is 64.5% (active); in test [4] (stimulation, at 2 µM), 6.3%. The insulin secretion stimulation in test [5] was 0.5% (inactive). Also, the viability decrease in test [6] was 82% (active). The tube area decrease in test [7] is 110% (active). For the same compound, the GLP1 secretion stimulation in test [8] is 76.4% (active). Also, in test [9], the inhibition of viability is 91.7% (active). Also, the viability decrease (inhibition) in [10] was 108% (active); in [11] it was 64.1% (active).

Take `Clc1ccc2nsnc2c1NC1=NCCN1`: in [1], the parasite load remaining is 61.3% (inactive) and 52.1% (inactive). Besides, in test [1], the viability is 95.4% and 240%. Besides, the inhibition in test [2] was -3% (inactive); in test [13] it was -5% (inactive); in test [14] it was -2.76% (inactive). Further, the fluorescence ratio (interference) in [3] is 1 (inactive). Further, the figures for the fluorescence ratio in test [12] and in test [15] were 1.05 (inactive) and 0.99 (inactive), respectively. The nuclear beta-catenin stimulation in [4] (at 10 µM) was 0.6% (inactive); in test [4] (stimulation, at 2 µM), -0.6%. In addition, the insulin secretion stimulation in test [5] is 0.4% (inactive). In [6], the viability decrease is 1.1% (inactive). For the same compound, the tube area decrease in [7] is -9.7% (inactive). In test [8], the GLP1 secretion stimulation was 2.7% (inactive). Further, the inhibition of viability in [9] is 11.7% (inactive). The viability decrease (inhibition) is 8% (inactive) in test [10] and 6% (inactive) in [11].
